Reference: PubChem BioAssay AID652126 (The Scripps Research Institute Molecular Screening Center, 2013)
Among all 370,000 compounds or so, about 3,700 (1%) were called active.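 How the source made its calls: active means activation above the mean over all tested compounds plus 3 SD (cut at about 0.9% in these data); inactive means the rest.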 Many of the other results were omitted from the sample, so actives are more common in it than they were.

These compounds were tested on Nuclear hormone receptor DAF-12 (Strongyloides stercoralis) (assay: S. stercoralis DAF-12 nuclear receptor activators, primary screen, cell-based, luminescence, HEK293, GRIP1 co-expression, lit1-tk-luc (AID 652126;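 further: 0% = DMSO-only wells and 100% = 3 µM delta7-dafachronic acid wells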)). Settings: HEK293 ssDAF-12/GRIP1 lit1-tk-luc reporter, at 6.8 µM, active compounds read high, % of 3 µM dafachronic acid response.

activation, inactive:
Cc1ccc(-c2nnc(SCC(=O)N/N=C/c3cccs3)n2-c2ccc(C)cc2)cc1 -0.75%, CN(C)c1nc(N)nc(CSc2ccccn2)n1 -1.25%, O=C(N/N=C/c1sc(N2CCCCC2)nc1-c1cccs1)c1cccnc1 -1.2%, O=C(CSc1nc2c(c(=O)[nH]1)CCCC2)N1CCCCC1 -1.67%, CCCOc1ccc(NC(=O)CC2C(=O)N(C)C(=S)N2Cc2ccc3c(c2)OCO3)cc1 (stereo not given) -1.45%, CC1CC(C)CN(CCCNC(=O)c2csc3c2CCCCC3)C1 (stereo not given) -1.8%, O=C(COc1ccccc1Cl)Nc1ccc(C(=O)c2ccc(C(=O)O)cc2)cc1 -1.01%, CN(CCO)c1cccc2c1S(=O)(=O)N(Cc1cn(Cc3ccc(C(F)(F)F)cc3)nn1)Cc1ccccc1O2 -0.96%, O=C(OC12CCCN(C1)/C(=C/c1ccccc1)C2)c1ccco1 (stereo not given) -0.69%, C[C@@H](NC(=O)c1ccccc1OCC(=O)Nc1ccc(I)cc1)C(=O)N(C)Cc1ccccc1 -1.27%, O=C(OC12CCCN(C1)/C(=C/c1cccnc1)C2)C1CCCC1 (stereo not given) -1.43%, O=C(c1cccc(C(F)(F)F)c1)N1CC[C@H]2[C@H](CCCN2Cc2cc(F)cc(F)c2)C1 -1.1%, O=C(Nc1ccc(Br)cc1)OCCN1C(=O)CCC12CCC(c1ccccc1)CC2 (stereo not given) -0.35%, O=C(NC(=S)Nc1cccc2c(O)cccc12)c1cccc(Br)c1 -1.15%, Nn1c(SCC(=O)N2c3ccccc3Sc3ccccc32)nnc1-c1n[nH]c2c1CCC2 -1.79%, COc1ccc(Cn2cc(CN3[C@@H](CC(C)C)COc4cc(Br)ccc4S3(=O)=O)nn2)cc1 -0.66%, C#CCCN([C@H](C(=O)OC)C(C)C)S(=O)(=O)c1ccc(F)cc1Br -1.1%, COC(=O)[C@]12C[C@H](CC(=O)NCCCN3CCCC3=O)C(=O)N(CCc3ccc(OC)c(OC)c3)C1=C[C@H](COCc1ccccc1)O[C@@H]2C -0.18%, O=C(NC1CCCCN(Cc2ccc(Cl)cc2)C1=O)c1ccc(Br)cc1 (stereo not given) -1.36%, O=C(CCn1nnc2ccccc2c1=O)N[C@@H](Cc1c[nH]c2ccccc12)C(=O)O -1.08%, O=C1C(=O)N(Cc2ccc(-c3ccsc3)cc2)c2ccc(OC(F)(F)F)cc21 -0.76%, COC(=O)[C@]12C[C@H](CC(=O)NCc3ccccc3)C(=O)N(CCC3=CCCCC3)C1=C[C@H](C(C)C)O[C@@H]2C1CC1 -1.77%, Cc1ccccc1NC(=O)C1CCN(c2ncccn2)CC1 0.24%, COC(=O)[C@H](C(C)C)N1CCc2nnn(Cc3ccc(C)cc3)c2-c2ccccc2S1(=O)=O -1.89%, CN[C@H]1C[C@H]2c3cc(N4CCOCC4)ccc3CCN2C[C@H]1[C@H](C)O -1.27%, O=C(C1CCCN1S(=O)(=O)c1ccccc1)N1CCc2ccccc2C1 (stereo not given) -1.12%, C=CCN1C(=O)[C@@H](CC(=O)NCCCOCCCC)[C@]2(C(=O)OCC)CCCCC/C=C/12 -0.98%, COc1ccc(C)cc1S(=O)(=O)NC1CCCCC1 -0.84%, O=S1(=O)c2ccc(Br)cc2OC[C@H](Cc2ccccc2)N1Cc1cn(Cc2ccccc2)nn1 -1%, O=C(CN1CCC(NC(=O)NCc2ccccc2)CC1)Nc1ccc2c(c1)OCCO2 -1.37%, COc1ccc(-c2cc(C(=O)NC(C(=O)O)C(C)C)c(C)o2)cc1OC (stereo not given) -0.63%, CCc1ccccc1NC(=O)CSc1nnc(-c2cccs2)o1 -1.52%, COc1ccc(C)cc1S(=O)(=O)NCCc1ccccc1 -0.72%, Cc1cc(S(=O)(=O)NCc2ccccn2)c(Cl)cc1Cl -1.84%, Cc1ccc(SCCC(=O)NCc2ccccn2)cc1 -1.21%, CCCS(=O)(=O)Nc1c(C(=O)O)[nH]c2ccccc12 0.51%, COc1ccc(C(CNC(=O)c2cc3c(s2)CCCC3)N2CCOCC2)cc1 (stereo not given) -1.09%, COc1ccc(-c2cc(-c3nnc(SCc4ccc([N+](=O)[O-])cc4)n3N)[nH]n2)cc1 -0.73%, COc1ccc(-n2c(SCC(=O)Nc3ccc4cn[nH]c4c3)nnc2-c2cccnc2)cc1 -1.16%, Cc1ccc(Cn2cc(COC(=O)N(C)Cc3ccccc3)nn2)cc1 -0.46%, FC(F)(F)c1cccc(NC(=S)OC2CCC23CCC(c2ccccc2)CC3)c1 (stereo not given) -0.81%, CS(=O)(=O)N(CC(=O)N/N=C/c1ccccn1)c1ccc(Oc2ccccc2)cc1 -0.77%, C/C=C/C(=O)OCc1csc(CC(=O)Nc2ccccc2C)n1 -0.39%, O=S1(=O)c2c(NCc3ccco3)cccc2Oc2ccccc2CN1Cc1cn(Cc2cccc(C(F)(F)F)c2)nn1 -1.24%, O=C(Nc1cc(F)cc(F)c1)OC1CCC12CCC(c1ccccc1)CC2 (stereo not given) -1.11%, CCOc1ccc(-n2c(SCC(=O)Nc3cc(C)c(NC(=O)c4ccccc4)cc3OC)nnc2-c2cccs2)cc1 -1.35%, CCOC(=O)[C@]12CCCCC/C=C\1N(Cc1ccc(OC)cc1)C(=O)[C@H]2CC(=O)NCCCN1CCCC1=O -0.74%, Cc1c(C(=O)NC2CCCCC2)oc2ccccc12 -0.81%, C=C(C)C#CC(Cc1ccccc1)NCC1CC1 (stereo not given) -1.12%, CN1C(=O)c2cc(NS(C)(=O)=O)ccc2OC[C@@H]2O[C@@H](CC(=O)NCc3ccc(-c4ccccc4)cc3)CC[C@H]21 -1.43%, C[C@H]1[C@H](NC(=O)c2cccc(N(C)C)c2)CC[C@@]23CCCN2C(=O)CCC[C@@H]13 -1.05%, O=C(c1c[nH]c2ccccc12)N1CCC(Oc2cccnc2)CC1 -1.03%, COc1cccc(CSc2nnc(-c3cccnc3)n2Cc2ccccc2)c1 -1.73%, O=C(COc1ccc(-c2ccccc2)cc1)NN=C1CCCC1 -1.61%, Cc1nnsc1C(=O)NCc1c(F)cccc1Cl -0.35%, C=CCN1C(=O)[C@@H](CC(=O)N2CCN(C(=O)OCC)CC2)[C@]2(C(=O)OCC)CCCCC/C=C/12 -1.02%, Cc1ccccc1C(=O)Nc1ccccc1Sc1ccccc1 -1.24%, CCn1c2ccccc2c2cc(NC(=O)CSc3nnc(-c4ccccc4)n3-c3ccc(C)cc3)ccc21 -1.2%, C=CCN1C(=O)[C@@H](CC(=O)NCC2CCCCC2)[C@]2(C(=O)OC)CCCCC=C12 -1.59%, CCOc1ccc(-n2c(SCC(=O)Nc3cc(C)c(NC(=O)c4ccccc4)cc3OC)nnc2-c2cccc(Cl)c2)cc1 -1.5%, O=C(CN1CCSCC1)N/N=C/c1ccc(F)cc1F -1.01%, CC1CCN(C(=O)COC(=O)c2cc(=O)[nH]c3ccccc23)CC1 -0.23%, COc1ccc(C(=O)CSc2nnc(-c3cnccn3)n2-c2ccc(C)cc2)cc1 -1.18%, CCS(=O)(=O)N1Cc2ccccc2CC1C(=O)Nc1nc2ccc(F)cc2s1 (stereo not given) 0.55%, COc1ccccc1CCNC(=O)C1CCN(c2nc(C)cc(C)n2)CC1 -1.36%, CCOC(=O)[C@]12CCCC=C1N(Cc1ccc(OC)cc1)C(=O)[C@@H]2CC(=O)N1CCOCC1 -0.73%, COc1ccc(Nc2cc(=O)n(-c3ccccc3)c3c2c(=O)n(C)c(=O)n3C)cc1 -0.93%, Cc1cc(NS(=O)(=O)c2ccc(NC(=O)CSc3nnc(SCc4ccc(F)cc4)s3)cc2)nc(C)n1 -1.33%, Cc1cc(=O)[nH]c(SCC(=O)Nc2ccc(F)cc2F)n1 -1.31%, COc1ccc(C2CC(c3cccs3)=NN2c2nc(C)c(C(C)=O)s2)cc1OC (stereo not given) -0.94%, O=C(NCc1ccc(Cl)cc1)C1CCCN(c2nc3ccccc3o2)C1 (stereo not given) -1.04%

activation, active:
c1cnc(N2CCN(c3ccc4ccccc4n3)CC2)nc1 1.77%, Oc1ccccc1-c1cc(-c2ccc(Cl)cc2)n[nH]1 3.08%, NNC(=O)C1CCCn2c1nc1sc3c(c1c2=O)CCCC3 (stereo not given) 1.14%, COc1ccccc1C(=O)N/C(=C/c1ccco1)C(=O)Nc1ccc(C(=O)O)cc1 1.14%, Cc1ccc(S(=O)(=O)N2CCOCC2)cc1C(=O)OC1CCCCC1=O (stereo not given) 1.21%, Cc1ccc(NC(=O)Nc2cccnc2)cc1 1.08%, Cc1cc(Cl)ccc1NNC(=O)c1snnc1C 2.01%, COc1ccc(OC)c(S(=O)(=O)NCCC(C)C)c1 1.47%, COc1ccc(NC(=O)c2ccc(OC)cc2)cc1 0.92%, CCCn1nc(C(=O)Nc2ccc3nc(C)sc3c2)c2ccccc2c1=O 8.45%, COc1ccc2c(C(=O)c3ccc(C)cc3)n(CCC(N)=O)[n+]([O-])c2c1 0.92%, CN(CC#CCC(c1ccccc1)c1ccccc1)C(C)(C)C 1.07%, Clc1ccc(Nc2ccc3ccccc3n2)cc1 2.58%, CCN(CC)S(=O)(=O)c1ccc(NC(=O)c2cnc(C)cn2)cc1 1.35%, Cn1c(=NC(=O)c2ccco2)sc2cccc(F)c21 2.16%, COc1ccc(C2=Nc3cc(C)ccc3OC2)cc1 1.43%, S=C(NN=Cc1ccccn1)Nc1ccccn1 1.63%, O=C(NC(=O)c1ccccc1)Nc1ccccc1O 2.39%, Cc1ccc(NC(=O)c2cnc(SCC(=O)NCC3CCCO3)n(C)c2=O)cc1 (stereo not given) 1.27%
